Reference: PubChem BioAssay AID1619 (SRMLSC, 2009)
In all, about 220,000 compounds went through this assay and about 830 (0.38%) were called active.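 How the source made its calls: active means compound inhibiting the enzyme by more than half at any dose during confirmatory dose-response retesting; inconclusive means strong single-dose inhibitors picked by rank but not retested; inactive means the rest.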 Not all results are given here. Entries with a potency or affinity are not part of this list.

The compounds below were run against Leucine aminopeptidase (Plasmodium falciparum (isolate 3D7)) (UniProt Q8IL11) (assay: P. falciparum M17LAP inhibitors, primary screen, biochemical, fluorogenic H-Leu-NHMec substrate, 1536-well (AID 1619;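 further: plate controls were full reaction with DMSO carrier for no effect and no enzyme background for full effect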)). Conditions: recombinant M17LAP, H-Leu-NHMec fluorogenic kinetic assay; at 30 µM; stronger effect = higher value.
Leucine aminopeptidase (Plasmodium falciparum (isolate 3D7)), sequence (Q8IL11 whole entry, looked up): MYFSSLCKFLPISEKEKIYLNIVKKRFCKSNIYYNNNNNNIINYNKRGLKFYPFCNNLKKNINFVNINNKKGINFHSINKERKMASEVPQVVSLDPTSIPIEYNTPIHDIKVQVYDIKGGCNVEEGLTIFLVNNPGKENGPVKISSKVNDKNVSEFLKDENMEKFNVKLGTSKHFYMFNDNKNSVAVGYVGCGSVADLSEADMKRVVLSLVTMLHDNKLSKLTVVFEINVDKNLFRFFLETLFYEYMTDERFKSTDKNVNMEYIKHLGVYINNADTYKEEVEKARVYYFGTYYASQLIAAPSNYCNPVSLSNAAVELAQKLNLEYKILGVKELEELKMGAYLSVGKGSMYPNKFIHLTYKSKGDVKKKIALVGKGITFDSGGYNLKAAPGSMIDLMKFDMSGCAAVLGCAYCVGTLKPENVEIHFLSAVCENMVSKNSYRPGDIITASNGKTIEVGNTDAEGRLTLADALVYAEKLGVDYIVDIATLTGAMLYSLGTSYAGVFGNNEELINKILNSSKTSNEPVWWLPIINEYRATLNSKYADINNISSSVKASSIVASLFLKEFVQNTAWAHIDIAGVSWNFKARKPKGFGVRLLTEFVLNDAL

inhibition, inactive:
O=[N+]([O-])c1ccc(N2CCCC2)cc1NC(c1ccccc1)c1ccccc1 8.49%
CCOc1ccc(NC(=O)C(=O)N/N=C\c2ccc(CNS(=O)(=O)c3ccccc3)o2)cc1 0.49%
O=C1CCCC(O)=C1N=Nc1cccc(C(=O)O)c1 46.3%
O=Cc1cc(N=Nc2ccccc2Cl)ccc1O 40.2%
CCCCCNC(=O)c1ccc2c(=O)[nH]c3c(C(=O)NCC4CCCO4)sc(=S)n3c2c1 (stereo not given) 53.8%
Cc1ccc(CNC(=O)c2ccc3c(=O)[nH]c4c(C(=O)NCC5CCCO5)sc(=S)n4c3c2)cc1 (stereo not given) 1.99%
O=C(NC1CCCCC1)c1sc(=S)n2c1[nH]c(=O)c1ccccc12 24.2%
O=C(NCc1ccccc1)c1sc(=S)n2c1[nH]c(=O)c1ccccc12 27.9%
Cc1ccc(Nc2nc(N)nc(CSc3nnc(-c4ccncc4)o3)n2)cc1 -3.96%
O=c1cc(C(Cl)(Cl)Cl)oc2c1ccc1ccccc12 -3.47%
CC(=O)C1=C(O)C(=O)N(c2ccc(S(N)(=O)=O)cc2)C1c1ccc([N+](=O)[O-])cc1 (stereo not given) 23%
Cc1ccc(N2CC(=O)Nc3c(oc4nc(-c5ccccc5)cc(C)c34)C2=O)cc1 -16.6%
COC(=O)CSc1[nH]c(=O)cc(C)c1C#N 0.03%
Cc1cc(=O)[nH]c(SCC(=O)O)c1C#N 2.48%
CCOC(=O)CSc1[nH]c(=O)cc(C)c1C#N 17%
Cc1cc(=O)[nH]c(SCC(=O)c2ccccc2)c1C#N 16.9%
CCOC(=O)NC(=O)C(=CNc1ccccc1OC)C(=O)NC(=O)OCC 22.1%
O=[N+]([O-])c1ccc([C@H](O)[C@H](CO)N=Cc2ccccc2O)cc1 3.71%
CCNC(=O)CC1C(=O)N(c2ccccc2)C(=O)N1Cc1ccc(OC)cc1 (stereo not given) -7.36%
Cc1c(-c2nnc(-c3ccc(C(F)(F)F)cc3)o2)cnn1-c1ccccc1 -4.2%
CC(=C\c1ccccc1)/C=C1/SC(=O)N(CCCC(=O)Nc2ccc(C(=O)O)cc2)C1=O 52.8%
CC(/C=C1\SC(=S)N(CC(=O)O)C1=O)=C\c1ccccc1 19.7%
Cc1cc(C(=O)Nc2sc3c(c2C#N)CCC(C(C)(C)C)C3)no1 (stereo not given) -3.46%
CN1CCN(CC(=O)Nc2sc3c(c2C#N)CCC(C(C)(C)C)C3)CC1 (stereo not given) -2.54%
CC(=O)Nc1sc2c(c1C#N)CCC(C)C2 (stereo not given) -3.55%
CCCC1CCc2c(sc(NC(=O)OCC)c2C#N)C1 (stereo not given) -10%
CCCn1ncc(CN2CCN(Cc3ccsc3)C(CCO)C2)c1C (stereo not given) -4.96%
Cc1ccc(Nc2ccc(-n3ccnc3)nn2)cc1C 1.15%
CCCCNC(=O)N1CCN(C(=O)C2CCCO2)CC1 (stereo not given) -0.24%
C=C(C)COc1ccc2oc(C)c(C(=O)OCCOC)c2c1 -2.33%
CCCCOc1ccc(N(CC(=O)NCC2CCCO2)C(=O)CCC(=O)Nc2nccs2)cc1 (stereo not given) -11.6%
CCOc1ccc(NC(=O)C2CC(=O)NC(N3CCc4ccccc43)=N2)cc1 (stereo not given) 13.4%
O=C(CSc1nccc(=O)[nH]1)Nc1ccc(F)c([N+](=O)[O-])c1 31.4%
CCn1c2ccccc2c2cc(NC(=O)CC(C)=O)ccc21 -12.3%
CCC(=O)Nc1ccc(Br)c(Cl)c1 -2.61%
Nc1cc(=O)[nH]c(SCC(=O)Nc2ccc(F)c(Cl)c2)n1 45.2%
O=C(CSc1nccc(-c2cccs2)n1)Nc1ccc(F)c(Cl)c1 8.92%
CCCC(=O)Nc1ccc2c(c1)c1ccccc1n2CC -0.99%
CN(C)S(=O)(=O)c1cccc(NC(=S)NCCCn2ccnc2)c1 2.61%
Cn1nnc2cc(C(=O)N3CCC(c4ccccc4)C3)ccc21 (stereo not given) 9.75%
O=C(COc1ccc(/C=N/NC(=O)c2ccc(O)cc2)cc1)Nc1cccc([N+](=O)[O-])c1 -2.3%
CNC(=S)Nc1cccc(Cl)c1C 0.94%
CCn1c(Cc2ccccc2)nnc1SCc1ccc([N+](=O)[O-])cc1 -12%
Oc1[nH]c2ccccc2c1N=Nc1ccccc1 7.84%
Cc1[nH]c2ccccc2c1N=Nc1cc(C(=O)O)cc(C(=O)O)c1 21.5%
Oc1[nH]c2ccccc2c1N=Nc1ccc(F)cc1 26.1%
CC(=O)c1cccc(N=Nc2c(C)[nH]c3ccccc23)c1 -8.29%
COc1cccc(CNC(=O)CCC2CCCN(Cc3cc4ccccc4o3)C2)c1 (stereo not given) -1.88%
Cc1nnc(SCc2cc(=O)[nH]c(=S)[nH]2)s1 27.4%
O=c1cc(Cc2ccccc2)[nH]c(=S)[nH]1 0.4%
O=C(NC1CCS(=O)(=O)C1)c1cn(-c2ccccc2)nc1-c1ccccc1 (stereo not given) -4.23%
Cc1cc(C)nc(N2CCCC(C(=O)NC(C)CCc3ccco3)C2)n1 (stereo not given) 2.6%
CC(OC(=O)CCCc1nc2ccccc2s1)C(=O)NC(N)=O (stereo not given) -1.53%
Cc1ccccc1S(=O)(=O)c1cc(C#N)c(=O)[nH]c1N -8.15%
COc1ccc(N(CC(=O)NCc2ccccc2)S(=O)(=O)c2c(C)noc2C)cc1 -3.73%
CCOc1ccc(NC(=S)NCc2nc3ccccc3[nH]2)cc1 -5.56%
Cc1ccc(-c2ccc(/C=N/N3C(=O)C4C5C=CC(CC5)C4C3=O)o2)c([N+](=O)[O-])c1 (stereo not given) 5.1%
O=C(O)CC1S/C(=N/N=C/c2ccc(-c3ccc(Cl)cc3[N+](=O)[O-])o2)NC1=O (stereo not given) 31.2%
COc1cc(-c2cc(C(=O)Nc3nc4ccccc4s3)c3ccccc3n2)cc(OC)c1OC 4.34%
c1ccc(CN2c3ccccc3-c3nc4ccccc4n3C2c2ccccn2)cc1 (stereo not given) 1.51%
COCCOC(=O)C1=C(C)NC(=O)NC1/C=C/c1ccccc1 (stereo not given) 0.26%
N#C/C(=C/c1ccc(F)cc1)S(=O)(=O)c1ccccc1 -4.38%
Cc1cc(C)c(/C=C(\C#N)S(=O)(=O)c2ccccc2)[nH]1 -7.74%
COc1cccc(OCCn2cccc2/C=C2/C(=N)N3OC(C)=CC3=NC2=O)c1 0.81%
CC1=CC2=NC(=O)/C(=C\c3cccn3CCOc3ccccc3)C(=N)N2O1 8.69%
Cc1nn(-c2ccccc2)c(C)c1C(=O)NCc1ccc(F)cc1 -15.7%
FC(F)(F)c1cnc(-c2cnc(-c3cccnc3)nc2)c(Cl)c1 1.19%
c1coc(-c2ncc[nH]2)c1 -2.51%
c1coc(-c2nc(-c3ccco3)c(-c3ccco3)nc2-c2ccco2)c1 48.1%
COc1ccc(/C=N/N2CCN(c3ccncc3S(=O)(=O)N3CCCCC3)CC2)cc1 0%
Cc1cc(C(=O)COC(=O)c2cccnc2Cl)c(C)n1-c1c(C)n(C)n(-c2ccccc2)c1=O 10.5%
CCCn1c(C)cc(C(=O)COC(=O)c2nccnc2N)c1C 6.47%
CCOc1ncccc1C(=O)OCC(=O)c1cc(C)n(Cc2ccco2)c1C 6.52%
Cc1cc(C(=O)OCC(N)=O)c(C)n1-c1ccccc1 3.65%
COc1ccc(Nc2nc(N)nc(CN3CCC(Cc4ccccc4)CC3)n2)cc1 -2.44%
CCOC(=O)CC(=O)CSc1n[nH]c(=O)[nH]c1=O -5.31%
C=CCn1c(SCC(=O)c2ccc(O)c(O)c2)nnc1-c1cccnc1 22.5%
C=CCn1c(SCC(=O)c2ccc(OC)cc2)nnc1-c1cc2cccc(OC)c2o1 3.95%
CCn1c(SCC(=O)O)nnc1-c1ccccc1OC -7.5%
CCn1c(SCC(=O)C(C)(C)C)nnc1-c1ccccc1OC 6.79%
CCC(=O)Nc1ccc(C(=O)NNC(=O)C(c2ccccc2)c2ccccc2)cc1 5.41%
O=C(CNC(=O)c1ccc([N+](=O)[O-])cc1)N/N=C\c1ccc(OC(=O)c2ccccc2)cc1 -2.63%
COc1ccc(S(=O)(=O)NCCc2ccccc2)cc1 -1.2%
Cc1nn(C)cc1/C=N/NC(=O)Cn1cncn1 0.36%
C=CCN1C(=O)CC(C(=O)NC)SC1=Nc1ccc(C(=O)OCC)cc1 (stereo not given) 4.4%
CC(=O)Nc1c(C(=O)N2CCN(c3ccccn3)CC2)cnn1-c1ccc(C)cc1 11%
CC1=CC(C)C2C(=O)N(O)C(=O)C2C1 (stereo not given) 1.69%
CN(c1ccc(F)cc1)S(=O)(=O)c1ccc(Cl)c(C(=O)OCC(=O)NCc2ccco2)c1 4.4%
COc1ccc(Nc2nc3ccccc3nc2NS(=O)(=O)c2cccs2)cc1 9.26%
COc1ccc(S(=O)(=O)/N=C2/NC(=O)/C(=C\c3ccco3)S2)cc1 22.2%
NC1=NC(=O)/C(=C\c2ccco2)S1 25.9%
COc1ccc(NS(=O)(=O)c2cccs2)c(OC)c1 -8.72%
O=C1CN(C(=O)CCN2CCOCC2)C(c2ccccc2)c2cc(Br)ccc2N1 (stereo not given) 8.27%
Cc1cc(/C=C2/C(=O)NN(c3ccccc3)C2=O)c(C)n1-c1ccc(O)cc1 -3.4%
Cc1cc(C=O)c(C)n1-c1ccc(Cl)c(C(=O)O)c1 14.1%
